CF NFkB block – inhibitors of PAF-induced NF-kB signaling, primary screen, cell-based, GFP fluorescence, uHTS; KKLEB NF-kB-GFP reporter, GFP fluorescence overnight; hit rate 0.86% among 360,000; inhibition, % at 5 µM;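 active = at least 50% inhibition at 5 µM, scaled per plate between neutral and stimulator controls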;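 note: PAF is a Pseudomonas aeruginosa culture filtrate used as stimulus; plate controls were PAF-stimulated DMSO wells for no effect and unstimulated DMSO wells for full effect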
TRPM1 prom inh – inhibitors of MITF-dependent TRPM1 promoter reporter, primary screen, cell-based, SK-MEL-5, single point, luciferase; SK-MEL-5 TRPM1 promoter luciferase, 24 h; inhibition, % at 12.5 µM; AID 488899, 2010; hit rate 0.83% among 330,000;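 active = mean inhibition across replicates of 60% or more, whatever share of single replicates reaches that level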
Peg3 promoter – Peg3 promoter-driven luciferase inhibitors, primary screen, cell-based, HeLa, luciferase luminescence | HeLa PEG-Prom luciferase reporter, overnight | hit rate 1.7% among 360,000 | inhibition, % at 20 µM;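 active = inhibition of at least 50% at 20 µM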
HIF-2a block – HIF-2a reporter inhibitors, primary screen, luminescence, 786-0 RCC cells; 786-0 RCC cells HIF-2a reporter, luciferase luminescence, overnight; inhibition, % at 18.8 µM; hit rate 0.72% among 360,000; AID 624352, 2012;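 active = inhibition of the luminescence signal of 40% or more relative to plate controls, in a single-dose primary screen at 18.75 µM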
EBV LMP1 NFkB – EBV LMP1-driven NF-kappaB luciferase reporter inhibitors, primary screen, cell-based, luminescence, single point; LMP1-induced NF-kappaB luciferase reporter cells; inhibition, % at 12.5 µM; hit rate 0.69% among 350,000; AID 504558, 2011; in the data active = inhibition above about 41%;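 note: 0% = neutral control wells and 100% = reference inhibitor control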
KKLEB tox – cytotoxicity in KKLEB CF airway cells, primary screen, cytotoxicity control for CF NF-kB inhibitor project, cell-based, uHTS, fluorescence assay plates; KKLEB CF airway cells viability, ATPlite luminescence, overnight; stronger effect = lower value; cells stimulated with P. aeruginosa culture filtrate; activity change (cytotoxicity), % at 5 µM; hit rate 0.36% among 360,000; AID 602141, 2011;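 active = corrected activity change at or below -50% at 5 µM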
Mdm2 MdmX conf – retested Mdm2-MdmX interaction blockers, confirmation, cell-based, luminescence, single concentration, set 2 | shares compounds with HIF-2a block | SaOS-2 split-luciferase Mdm2/MdmX complementation | inhibition, % at 8 µM | hit rate 99% among 740 | AID 504601, 2011;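 active = mean inhibition of the luminescence signal across two replicates at or above 26 percent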
Target sequence (O15151 whole entry, looked up): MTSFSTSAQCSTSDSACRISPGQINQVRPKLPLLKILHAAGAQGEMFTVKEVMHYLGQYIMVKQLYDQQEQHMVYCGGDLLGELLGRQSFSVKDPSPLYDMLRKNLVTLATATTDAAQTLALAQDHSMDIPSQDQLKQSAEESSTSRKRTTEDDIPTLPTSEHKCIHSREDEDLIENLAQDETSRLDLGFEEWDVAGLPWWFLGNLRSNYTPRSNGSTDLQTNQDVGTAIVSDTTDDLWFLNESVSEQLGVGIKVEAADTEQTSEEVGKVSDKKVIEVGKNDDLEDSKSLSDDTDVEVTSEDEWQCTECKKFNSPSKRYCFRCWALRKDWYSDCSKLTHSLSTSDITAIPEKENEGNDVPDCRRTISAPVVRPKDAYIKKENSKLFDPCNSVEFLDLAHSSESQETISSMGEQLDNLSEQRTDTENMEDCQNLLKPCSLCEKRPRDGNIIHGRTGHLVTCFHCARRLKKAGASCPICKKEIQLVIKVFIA
Target sequence (Q00987 whole entry, looked up): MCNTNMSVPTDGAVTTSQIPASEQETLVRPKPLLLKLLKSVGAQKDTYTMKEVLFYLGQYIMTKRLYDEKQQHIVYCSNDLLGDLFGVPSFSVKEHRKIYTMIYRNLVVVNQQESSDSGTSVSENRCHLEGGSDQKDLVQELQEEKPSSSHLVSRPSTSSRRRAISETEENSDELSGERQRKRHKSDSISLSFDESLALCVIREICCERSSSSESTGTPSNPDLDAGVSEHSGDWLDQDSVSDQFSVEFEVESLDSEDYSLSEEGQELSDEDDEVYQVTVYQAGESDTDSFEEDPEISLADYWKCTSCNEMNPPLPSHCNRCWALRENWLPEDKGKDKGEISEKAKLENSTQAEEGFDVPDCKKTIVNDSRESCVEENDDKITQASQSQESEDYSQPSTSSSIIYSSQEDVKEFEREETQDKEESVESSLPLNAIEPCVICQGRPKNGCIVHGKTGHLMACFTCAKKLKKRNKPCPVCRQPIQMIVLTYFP
HIF-2a inh conf – HIF-2a reporter inhibitor retest, confirmation, luminescence, 786-0 RCC cells | shares compounds with HIF-2a block | HIF-2a luciferase reporter luminescence, overnight | inhibition, % at 18.8 µM | hit rate 56% among 1,800 | AID 651580, 2012;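 active = mean inhibition across four replicates of at least 40 percent at the single tested concentration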
HIF-1a counter – HIF-1a luciferase reporter signal reduction – MiaPaCa-2 cells, single concentration, counter-screen for HIF-2a inhibitor project, confirmation. shares compounds with HIF-2a block. MiaPaCa-2 HIF-1a luciferase reporter, desferoxamine, overnight. inhibition, % at 18.8 µM. hit rate 72% among 1,800. AID 651589, 2012;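 active = mean inhibition of the reporter signal across four replicates at the single tested dose of 50% or more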
An asterisk follows results filed as active; / = not tested or not shown. Rows were chosen to be rich in hits. Some 3% of all compounds tested hit in one or more screens of this group.

SMILES | CF NFkB block | TRPM1 prom inh | Peg3 promoter | HIF-2a block | EBV LMP1 NFkB | KKLEB tox | HIF-2a inh conf | HIF-1a counter | others
O=c1cc(C(F)(F)F)[nH]c2ccc(OC(F)(F)F)cc12 | 26 | / | 38 | -15 | / | -4 | / | /
Cc1cc2c(cc1C)-c1nnnn1C(N1CCC(Cc3ccccc3)CC1)C(=O)N2 (configuration not stated) | / | / | / | 20 | / | / | / | /
c1csc(CNc2ncnc3ccc(-c4ccc5c(c4)OCO5)cc23)c1 | 27 | 7 | 30 | 29 | 2 | -24 | / | /
O=C(O)CCSc1nnc(-c2ccc3c(c2)OCO3)o1 | 8 | 38 | 36 | 92* | 24 | -4 | 96* | 80*
Nc1c(N(C(=O)Nc2ccc(Cl)c(Cl)c2)C2CCCC2)c(=O)[nH]c(=O)n1Cc1ccccc1 | 19 | 77* | 48 | 40* | -12 | -27 | 11 | 103*
CCOC(=O)[C@]12CCCC=C1N(Cc1ccccc1)C(=O)[C@H](CC(=O)NCCc1ccccc1OC)C2 | / | / | / | -2 | / | / | / | /
CSc1ncnc2c1ncn2CCCNCc1ccccn1 | 12 | / | 7 | 4 | -2 | 12 | / | /
O=c1[nH]c(=S)[nH]c2c1[C@H](CCc1cccc(Cl)c1)O[C@H](C1CC1)C2 | / | / | / | 6 | / | / | / | /
Cc1cc(SC#N)cc(C)c1NC(=O)CCl | 49 | 35 | 28 | 46* | -17 | -31 | 54* | 26
C=CCOC(=O)CSCC(NC(=O)OC(C)(C)C)C(=O)OCC (configuration not stated) | -17 | 9 | 2 | 58* | -1 | 11 | 45* | 24
Cc1cc(-n2c(C)cc(C(=O)CN3C(=O)C(=O)N(C)C3=O)c2C)no1 | -9 | 2 | -9 | 7 | 6 | 4 | / | /
CCCn1c(SCC(=O)Nc2ccc(S(=O)(=O)N3CCOCC3)cc2)n[nH]c1=O | 12 | / | -10 | 11 | -2 | -6 | / | /
O=C(Nc1ccccc1)c1cc(C2CCCCN2C(=O)c2ccc3c(c2)CCO3)on1 (configuration not stated) | -16 | / | -3 | -5 | / | 9 | / | /
O=C(NCc1cccnc1)/C(=C/c1ccc(-c2ccc(Cl)cc2)o1)S(=O)(=O)c1ccccc1 | 73* | 93* | 101* | 90* | -52 | -54* | 99* | 104* | Mdm2 MdmX conf=102*
OCc1cn(-c2ccccc2)nc1-c1ccc(-c2nn(-c3ccccc3)cc2CO)cc1 | 11 | 9 | 19 | 11 | -26 | 5 | / | /
Nn1cnnc1N/N=C/c1ccc(Cl)c([N+](=O)[O-])c1 | 9 | 12 | 5 | 11 | 7 | 2 | / | /
CCCOc1ccc(C(=O)C(CN2CCOCC2)c2ccccc2)cc1 (configuration not stated) | -7 | 36 | 94* | 63* | -55 | -29 | -8 | 100*
O=C(NC(=C(Cl)Cl)S(=O)(=O)c1ccc(Cl)cc1)c1ccccc1 | 25 | 38 | 61* | 62* | -146 | -5 | 4 | 103*
C[C@@H]1CN([C@@H](C)CO)C(=O)CCCn2nncc2CO[C@@H]1CN(C)C(=O)Nc1ccnc(N2CCOCC2)c1 | -35 | / | -1 | 6 | -3 | 24 | / | /
CC1(C)CC(=O)C2=C(C1)OC1=C(C(=O)CC(C)(C)C1)C2c1ccc(O)cc1O | 97* | 101* | 108* | 93* | 1 | -54* | 97* | 106* | Mdm2 MdmX conf=103*
CN1/C(=C/C(=O)c2nc(S(C)(=O)=O)ncc2Cl)C(C)(C)c2ccccc21 | 95* | 106* | 111* | 91* | 60* | -47 | / | / | Mdm2 MdmX conf=103*
NC(=O)COC(=O)CCCSc1nc2ccccc2s1 | -12 | 6 | 1 | 57* | -2 | 10 | 76* | 39
Cc1ccc(S(=O)(=O)N2[C@@H](CCO)OC[C@H]2C(C)C)cc1 | / | / | / | -2 | / | / | / | /
CC(=O)Nc1ccccc1NC(=O)c1ccc2c(c1)OCO2 | -2 | / | 9 | 12 | 0 | -1 | / | /
O=C(NCc1nnnn1-c1ccc(F)cc1)c1ccc([N+](=O)[O-])o1 | 15 | 34 | 3 | 5 | -24 | 4 | / | /
SMILES | CF NFkB block | TRPM1 prom inh | Peg3 promoter | HIF-2a block | EBV LMP1 NFkB | KKLEB tox | HIF-2a inh conf | HIF-1a counter | others
O=c1cc(-c2ccc(O)cc2)oc2c1ccc1ccccc12 | -102 | -41 | -17 | -79 | -2 | -9 | / | /
CC(C)(C)c1ccc(C(=O)NCCOc2ccccc2F)cc1 | 13 | 26 | 67* | 41* | 6 | -1 | 61* | 73*
COc1ccc(OCC(O)Cn2c(=N)n(Cc3ccccc3)c3ccccc32)cc1 (configuration not stated) | 5 | 30 | 46 | 3 | -2 | -19 | / | /
O=C1NC[C@@H](CCCCN2C[C@H](Cc3ccc(O)cc3)N(CCc3ccc(O)cc3)C(=O)C2=O)N(CCc2ccccc2)C1=O | / | / | / | 4 | / | / | / | /
Cc1noc(/C=C/c2cccnc2)c1[N+](=O)[O-] | -15 | -3 | 39 | 48* | 4 | 10 | 37 | 56*
CCCC[C@H](CN[C@@H](CNC)[C@H](C)CC)NCCC12CCC(CC1)C2 | -12 | 94* | 102* | -7 | -1 | -1 | / | / | Mdm2 MdmX conf=103*
CCN(CC)C(=O)C1=C(C)N(CCC2=CCCCC2)C(=O)C(CC(=O)NC(c2ccccc2)c2ccccc2)C1 (configuration not stated) | -2 | / | 3 | -8 | 8 | 2 | / | /
Cc1nn(CCC(=O)O)c2nc(-c3cccnc3)cc(C(F)(F)F)c12 | -10 | 11 | 8 | 16 | 1 | -10 | / | /
CC1CCc2nc(NC(=O)c3ccco3)sc2C1 (configuration not stated) | -18 | 32 | 18 | 43* | 60* | -31 | 72* | 88*
CCCN1C(=O)CC(c2ccc(OC)c(OC)c2)C1=O (configuration not stated) | 12 | / | -7 | 13 | / | -11 | / | /
O=C(C(=Cc1ccccc1)CN1CCCCC1)c1ccccc1 | 80* | 97* | 103* | 80* | 90* | -84* | 98* | 105*

Assay outcomes (PubChem BioAssay)
